Each sequence was assayed against ADCYAP1 (assay: pooled miR-30 sensor sort-seq; sequence = guide strand). Details: shRNA.
Also: reference of the scale not given here.

Sequence	sensor-assay potency score (higher = more potent)
TGTCCGTGAAGATCCCGTCCGA	-0.344
TGGGCGACATCTCTTCTCCCGG	-1.69
TTTGTTTCCGGTAGCGGCTGTA	-0.47
TTGTTTCCGGTAGCGGCTGTAG	-0.993
TTGGATAGAACACACGAGCGAT	-0.826
TGCTGTGCATGATTATCCCATA	-1.74
TTCCTCTGGCCTGATCCCGGGG	-1.18
TAGCGGCTGTAGCTGTCCGTGA	-1.1
TAGGCCTCGTTAAGGATCCCGT	-0.922
ATTTGTTTCCGGTAGCGGCTGT	-0.122
TTTGTTTATACCTCTTCCCTAG	0.232
TTATCCCATAGACCAGCAGGGC	-1.43
TAACCCTTTGTTTATACCTCTT	-0.602
TAGCTGTCCGTGAAGATCCCGT	-0.391
TTGACAGCCATTTGTTTCCGGT	-0.424
TTACATAAATACATGTTTGGAT	-0.0777
TTAACCCTTTGTTTATACCTCT	-0.397
TCTTCCTCTGGCCTGATCCCGG	-1.48
TTGTTTATACCTCTTCCCTAGG	-0.956
TATCCCATAGACCAGCAGGGCC	-1.32
TGTTTGGATAGAACACACGAGC	-1.09

These sequences were tested against ADC in the same assay as above. Details: shRNA.

Sequence	sensor-assay potency score (higher = more potent)
TTGTCAAACAGGACTGAGTTGA	-0.112
TTGCATACTTGAACTACAGCGA	0.563
TGGTCTTGGAGGTGGAACCATT	-1.77
TTCTGCAGCCATCAGCTGCCTT	-1.15
TTGATCACGGAAGCAATCTCTT	-0.838
TTCAGTGACACTCCAAACTTTA	-0.979
TTTTCAAGCAGGTGTCTGCAGG	-0.788
TGACACTCCAAACTTTAGGCTC	-0.511
TACACGATGGTCTTGGAGGTGG	-0.24
TTCTTCTGCAGGATGGGGGTAG	-0.285
TTTCAGTGACACTCCAAACTTT	-0.644
ATGTTGTCAAAGACCAGCCAGT	-1.56

These sequences were tested against ADD2 in the same assay as above. Details: shRNA.

Sequence	sensor-assay potency score (higher = more potent)
TCAAGTTCTAGTTTCTTCCTCT	0.727
TTTAGTTTTGAAGTGCCTGAGA	-0.472
TAAATGTAGAGATAGCTCCATC	-0.556
TTGCTTGTTTCTGTCTTCTTAG	-0.81
TCTGTTGTTTTGATCCTCCTTA	0.276
TTAAATGTAGAGATAGCTCCAT	0.598
TTTCTGTCTTCTTAGTACCTTC	-0.453

From the OligoGym collection
